31 compounds from PubChem BioAssay (NCI) can be followed below.

“And” between values parts separate entries of the source, which are not always exact repeats. Equal entries are not always repeated. Compounds without any hit were thinned out: in the full panel of roughly 83,000, 20% have a hit.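 Assay: single dose, 48 h. Readout: percent growth (0 = no net growth; negative = cell death). Active: <10.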 Values without a mark were called inactive. The source made the active and inactive calls.

This assay relates to RXF 393 renal. Put plainly: NCI-60 one-dose screen, 48 h (100 = growth as untreated, 0 = no growth, -100 = all killed). Conditions: 10 µM unless noted.
On to `COc1ccc2c(c1)c(-c1nc(-c3c[nH]c4c(Cl)nccc34)cs1)cn2C`, for which the growth is 83.2%. With `C[C@]12CCc3c(ccc4cc(O)ccc34)[C@@H]1C[C@H](O)[C@@H]2O`, the growth is 102%.

On to `ON=C1CCCCCCCC1`, for which the growth was 112%.

Regarding `CCCCCCCCCCCCCCCC[N+](C)(C)CCN(Cc1ccc(OC)cc1)c1ncccn1`, the growth is -58.4% (active) and -49.8% (active). Turning to `Cc1nc2sc(C(=O)Nc3cccc4ncccc34)c(N)c2cc1C(C)O` (stereo unspecified), the growth was 70.1%. Next, `C=C[C@]1(C)C=C2CC[C@@H]3C(C)(C)C(=O)CC[C@@]3(C)[C@@H]2CC1`: 127%; `CC[C@H](C)[C@H](NC(=O)[C@H](CCCCN)NC(=O)[C@H](CCCCN)NC(=O)[C@@H](NC(=O)[C@@H](NC(=O)[C@@H](N)Cc1cnc[nH]1)[C@@H](C)CC)[C@@H](C)CC)C(=O)N[C@@H](CCCNC(=N)N)C(=O)N[C@H](C(=O)N[C@@H](Cc1c[nH]c2ccccc12)C(=O)N[C@@H](Cc1ccc(O)cc1)C(=O)N[C@@H](CCCNC(=N)N)C(=O)N[C@@H](CCCCN)C(=O)N[C@@H](C)C(=O)N[C@@H](Cc1c[nH]c2ccccc12)C(=O)N[C@@H](Cc1cnc[nH]1)C(=O)N[C@H](C(=O)N[C@@H](CC(C)C)C(=O)NCC(=O)N[C@@H](CCCCN)C(=O)N[C@H](C(N)=O)C(C)C)C(C)C)[C@@H](C)O`: 23.4%; `CC(=O)N1N=C(c2ccc(F)cc2)CC1c1sc(N(C)Cc2ccccc2)nc1Cl` (stereo unspecified): 101%. Consider `Cn1ccnc1CN1CCSC(C(=O)Nc2ccccc2)C1` (stereo unspecified), for which the growth is 94.2%.

For the compound `COc1ccc(/C=C2/C(=O)N=C3N2NC(c2ccccc2)=CN3c2ccccc2)cc1`, the growth was 89.7%. Turning to `Cc1oc2c(Cc3ccc(NC(=O)c4ccc(Cl)cc4)cc3)ncnc2c1C(=O)NO`, the growth was 97.6%. `CCN1CCN(C(=O)[C@]23CC[C@@H](C)[C@H](C)[C@@H]2C2=CC[C@@H]4[C@@]5(C)CCC(=O)C(C)(C)[C@@H]5CC[C@@]4(C)[C@]2(C)CC3)CC1`: the growth was -6.14% (active). As for `CC/C=C\C/C=C\C[C@H](O)C/C=C1/C(=O)C=C[C@@H]1C/C=C\CCCC(=O)OC`, the growth is -58.2% (active). `COc1ccc(-c2nnc3n(C)c(=O)c4ccccc4n23)cc1O`: the growth was -11.7% (active). Turning to `Cc1ccc(NC(=O)c2ccc(CN3CCN(C)CC3)cc2)cc1Nc1nccc(-c2cccnc2)n1`, the growth is 94.3% and 69.3%.

Regarding `OCCN1CCN(CC/C=C2\c3ccccc3Sc3ccc(Cl)cc32)CC1`, the growth was 23.5%. `COc1cc(-c2nn(-c3cccc(NC(=O)CCN4CCN(C)CC4)c3)cc2-c2ccncc2)ccc1Cl`: the growth was 18.6%. Regarding `Cc1cnc(C(=O)NNc2nc3sc4c(c3c(=O)[nH]2)C(C)CCC4)cn1` (stereo unspecified), the growth was 6.15% (active). Regarding `Cc1nc(-n2[nH]c(=O)ccc2=O)sc1N=Nc1ccccc1`, the growth was 97.5%.

Turning to `CC(=O)c1c(C)nc(SCC(=O)Nc2ccc(Cl)cc2)n1-c1ccc(Cl)cc1`, the growth is 67.3%.

With `C[N+]1=C(/C=C\C=C\c2ccccc2)C(C)(C)c2ccccc21`, the growth was 38%. Next, `COc1cc(/C=C(/c2ccccc2)[N+](=O)[O-])c(OC)c2c1OCO2`: -79.8% (active).

On to `C=C1C(=O)O[C@H]2[C@H]1CC/C(COC(=O)NCCCCNC(=O)OC/C1=C/CC[C@@]3(C)O[C@H]3[C@H]3OC(=O)C(=C)[C@@H]3CC1)=C\CC[C@@]1(C)O[C@@H]21`, for which the growth was -30.2% (active). Consider `COc1ccc(N2CCN(S(=O)(=O)c3oc(-c4ccccc4)nc3C#N)CC2)cc1`, for which the growth was 66.4%. As to `COc1ccc(-c2cc3cnc4ccccc4c3oc2=O)cc1`, the growth is 86.5%.

Regarding `CCOC(=O)c1nc2c3ccccc3cnn2c1C(=O)c1ccc(OC)cc1`, the growth is 106%. The same measure for `Cc1ccc2c(c1)C(C)Cc1c(ncnc1-n1cnc3cc(C)ccc31)N2C` (stereo unspecified): 21.3%; for `CCN1C(=O)N(c2ccccc2)C2NC(=S)N(/N=C/C=C/c3ccccc3)C21` (stereo unspecified): 9.01% (active); for `COc1ccc(-c2[nH]c3ccccc3c2-c2ccc(OC)cc2)cc1`: 51.9%. Take `COc1ccc(Cn2cc(C(=O)Nc3cccnc3Nc3ccccc3)nn2)cc1`: the growth is 103%. As to `CSc1nnc(-c2cc3c([nH]c4ccccc43)c(-c3cccc(O)c3)n2)n1-c1ccc(C)cc1`, the growth is 2.76% (active).
